Sampled rows, rich in hits. Any-hit rate of the full collection: about 6.6%.
Gli-Sufu antag: antagonists of Gli-Sufu signaling | Sufu-KO-LIGHT fibroblasts, Gli luciferase reporter luminescence | inhibition, % at 5 µM | 0.74% of 340,000 active;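 active = inhibition above about 55%, limit read from the data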;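 also: 0% = DMSO-treated cells and 100% = wells with medium but no cells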
NR3A LBD binder: NR3A (human) ligand-binding domain modulation. Tm shift relative to glycine control, % at 25 µM. 2.5% of 340,000 active. AID 1259313. NR3A LBD differential scanning fluorimetry, Tm shift; 0% = protein alone, 100% = glycine-bound protein;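 active = melting temperature shift of at least 10% of the positive control shift, at one fixed dose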
CSC inhib: blocks cancer stem cells | cancer stem cell-like cells viability, luminescence | inhibition, % at 7.5 µM | 1.1% of 300,000 active | AID 2717; in the data active = inhibition above about 75%; tested in HMLE shEcad cells
MPTP inh: inhibitors of mitochondrial permeability transition pore; isolated mouse mitochondria, Ca2+ swelling absorbance, 30 min; inhibition, % at 10 µM; 1.4% of 360,000 active; AID 602449;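 active = inhibition of 50% or more, scaled per plate between neutral and stimulator controls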;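 also: 0% = DMSO wells given calcium and 100% = 1 mM EGTA wells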
Mdm2 MdmX PPI: inhibitors of human Mdm2/MdmX interaction; O15151+Q00987; SaOS-2 split-luciferase Mdm2/MdmX complementation, luminescence; inhibition, % at 8 µM; 3% of 330,000 active; AID 485346;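 active = inhibition of at least 50% at 8 µM in the primary screen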
Beta apoptosis: beta cell apoptosis inhibition. protection from apoptosis, % (concentration not given with the values). AID 435005. 0.8% of 300,000 active. INS-1E cytokine-induced death, ATP luminescence, 48 h; percent of positive-control rescue, neutral wells zero;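 active = Every replicate reaches about 75%, or at least half do and their mean reaches it too, limit read from the data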;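 also: 0% = cytokine-treated negative control wells and 100% = positive control rescue; higher means more ATP so stronger rescue from cytokine killing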
Rh123 counter: mitochondrial membrane potential, counter-screen. shares compounds with MPTP inh. isolated mitochondria, Rhodamine 123 fluorescence. inhibition, % at 10 µM. 78% of 5,000 active; in the data active = inhibition above about 22%;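 also: 0% = DMSO vehicle and 100% = positive control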
MPTP swell DR: dose response confirmation of mitochondrial permeability transition pore inhibitors; IC50, µM; shares compounds with MPTP inh; 58% of 780 active; isolated mitochondria swelling, absorbance; AID 651561; in the data active = IC50 below about 20 µM
MPTP counter DR: MPTP inhibitor counter-screen activity, dose response. 49% of 780 active. IC50, µM. AID 651564. shares compounds with MPTP inh. isolated mitochondria counterscreen, fluorescence read-out; in the data active = IC50 below about 80 µM
An asterisk follows results filed as active; i = inactive; / = no result shown.

SMILES	Gli-Sufu antag	NR3A LBD binder	CSC inhib	MPTP inh	Mdm2 MdmX PPI	Beta apoptosis	Rh123 counter	others
N#Cc1c(C(F)(F)F)cc(-c2ccc(Cl)cc2)[nH]c1=O	6	-8	33	93*	-8	/	82*
Cc1cc(NC(=O)Nc2cccc(C(F)(F)F)c2)no1	7	589*	-1	76*	-1	4	71*
O=C(Nc1nc(-c2ccc(F)cc2)cs1)C1CCN(C(=O)c2ccc(F)cc2)CC1	41	-7	19	64*	27	-5	78*
O=C(NCC1CC1(Cl)Cl)Nc1ccc(Cl)c(Cl)c1 (stereo not drawn)	-10	4	73	62*	-8	43	95*
Cc1ccc(Oc2cc(NC(=O)CCCn3nc([N+](=O)[O-])c(Cl)c3C)cc([N+](=O)[O-])c2)cc1	-1	10	-2	44	20	3	/
CCSc1nsc(NC(=O)Nc2cccc(OC)c2)n1	-17	16*	31	84*	31	/	85*
Cc1nn(C)c(Cl)c1CN1CCC(CO)(CCOc2ccccc2)CC1	22	1	-11	-1	-3	-4	/
Cc1ccc(CN(Cc2cc3cccc(C)c3[nH]c2=O)C(=S)NCCCN(C)C)cc1	7	-1	6	65*	47	-10	-13	MPTP swell DR=12*;MPTP counter DR=>80
O=C(O)c1ccc(Sc2nnnn2-c2ccccc2)c([N+](=O)[O-])c1	0	-2	6	-2	5	-12	/
O=C(Nc1ccc([N+](=O)[O-])cc1)C(c1ccccc1)c1ccccc1	/	/	/	82*	/	/	108*
O=C(NCc1ccco1)Nc1ccc(OC(F)(F)F)cc1	-1	0	0	52*	5	3	80*
Cc1ccc(Cn2c(SCCN3CCCCC3)nc3c2c(=O)[nH]c(=O)n3C)cc1	7	0	-11	-1	9	3	/
COc1cc2cc(CN(Cc3cccs3)C(=S)Nc3cccc(C)c3)c(=O)[nH]c2cc1OC	/	/	30	/	7	/	/
O=C(CCO)c1ccc(O)cc1	0	-1	-8	0	-1	-4	/
Cc1nc2ccccc2cc1C(=O)N(C)Cc1ccccc1	-2	-2	-12	0	25	/	/
Cc1ccccc1OCC(=O)OCC(=O)c1c[nH]c2ccccc12	-1	2	/	2	7	/	/
CCCCC1CCC(C(=O)OCC(=O)N(CCOC)c2c(N)n(Cc3ccccc3)c(=O)[nH]c2=O)CC1 (stereo not drawn)	-2	-2	0	0	7	-6	/
COC(=O)c1c(C)[nH]c(C(=O)OCc2csc(CC(=O)Nc3ccccc3C)n2)c1C	-1	0	10	-1	14	6	/
N=C1/C(=C/c2cccs2)C(=O)N=C2SN=C(SCc3ccccc3)N12	-17	2	6	86*	-8	4	71*
CSc1ccccc1OC1CCN(Cc2ccccc2)CC1	7	2	26	54*	10	-6	0	MPTP swell DR=i;MPTP counter DR=63*
CCCc1c(C(=O)Nc2ccc(F)cc2C)cnn1-c1ccccc1	-4	-1	-2	2	47	9	/
O=C(NNC(=O)c1ccccc1O)c1ccc(Cl)c(S(=O)(=O)N2CCc3ccccc32)c1	63*	9	10	107*	49	83*	76*
C[C@@H]1C[C@@H]2OC(=O)[C@]3(C)[C@H]2[C@@H](OC3(C)O)[C@]2(C)C(=O)C=C[C@H]12 (stereo partly drawn)	8	-2	9	0	-30	-6	/
CS(=O)(=O)n1nc(-c2ccc(Cl)cc2)nc1N	-10	2	-9	-3	-2	0	/
O=C(Nc1ccc(Cl)cc1)c1cnc(-c2ccccc2)nc1-c1ccccc1	11	7	10	73*	8	11	36*
SMILES	Gli-Sufu antag	NR3A LBD binder	CSC inhib	MPTP inh	Mdm2 MdmX PPI	Beta apoptosis	Rh123 counter	others
CCOc1c(Cl)cc(CNCC(C)C)cc1Cl	-2	-1	-4	0	-8	-2	/
COc1cccc(NC(=O)Nc2ccc(C)c(Cl)c2)c1	-55	34*	16	80*	-44	12	90*
O=C(CSc1nnc(CNC(=O)c2cccs2)o1)c1ccc(Cl)cc1	-3	-2	1	77*	8	5	30*
Cc1ccc(C)c2c1[nH]c1ccccc12	10	-4	0	-2	-34	-2	/
O=C(O)C1CCN(c2ccccc2[N+](=O)[O-])CC1	/	-3	4	-1	21	3	/
CCN(CC)CC(=O)Nc1ccc2c(c1)Nc1ccccc1CC2	8	2	22	84*	24	0	-4	MPTP swell DR=10*;MPTP counter DR=66*
CC(C)(C)c1ccc(OCc2ccc(C(=O)NCc3cccnc3)o2)cc1	-44	-1	6	85*	-14	43	68*
O=c1[nH]cnc(O)c1C(c1ccc2c(c1)OCO2)c1c(O)nc[nH]c1=O	-3	0	-4	0	-15	-3	/
O=C(Nc1cc(Cl)ccc1N1CCOCC1)c1ccc(Br)o1	1	3	-5	0	12	-1	/
CC(=O)N/C(=N/c1nc(C)cc(C)n1)Nc1cccc(C)c1	3	1	-13	0	11	4	/
Cc1ccsc1C(=O)OCC(=O)NC1CCCC(C)C1C (stereo not drawn)	4	2	1	1	-19	-4	/
O=C(NC1CCCCC1)c1cccc(N2C(=O)CCC2=O)c1	-12	0	/	0	7	/	/
NC(=O)CCCn1c(C(=O)c2cc(Cl)c(N)c(Cl)c2)c2ccc([N+](=O)[O-])cc2[n+]1[O-]	9	-1	15	-2	47	54	/
Cc1ccc(C2C(C#N)=C(N)SC(N)=C2C#N)cc1	19	-1	/	54*	/	/	67*
Cc1cc(C)c(O)c(-c2cc(C(=O)Nc3cccnc3)[nH]n2)c1	-27	7	47	59*	-9	-4	60*
CC(C)C[C@H]1CN(CCCC[C@@H]2CNC(=O)C(=O)N2Cc2ccccc2)C(=O)C(=O)N1Cc1ccccc1	/	/	/	0	/	/	/
COc1ccc(-c2nn(-c3ccccc3)cc2/C=N/N=C(N)N)cc1OC	6	-1	-3	89*	46	-3	-31

Screening results: PubChem, several laboratories
